Laboratory results: ChEMBL document CHEMBL3433997, “St. Jude Leishmania screening dataset” (2016)

Experiments:
Type in all cases: functional
[1] = molecular target: Solute carrier family 2, facilitated glucose transporter member 1 (Homo sapiens) (UniProt P11166); experiment: ST_JUDE_LEISH: Cytotoxicity at 2uM final concentration against transgenic Leishmania Mexicana promastigotes LmGLUT1 that are glucose transport deficient and complemented with the human glucose transporter GLUT1. Activity is measured by DNA content using SYBR green in vitro
[2] = molecular target: Hexose transporter 1 (Plasmodium falciparum) (UniProt O97467); experiment: ST_JUDE_LEISH: Cytotoxicity at 2uM final concentration against transgenic Leishmania Mexicana promastigotes LmPfHT that are glucose transport deficient and complemented with the Plasmodium falciparum hexose transporter. Activity is measured by DNA content using SYBR green in vitro
[3] = molecular target: Glucose transporter (Leishmania mexicana) (UniProt O61059); experiment: ST_JUDE_LEISH: Cytotoxicity at 2uM final concentration against transgenic Leishmania Mexicana promastigotes LmGT2 that are glucose transport deficient and complemented with the L. Mexicana glucose transporter 2. Activity is measured by DNA content using SYBR green in vitro

Solute carrier family 2, facilitated glucose transporter member 1 (Homo sapiens), sequence (P11166 whole entry): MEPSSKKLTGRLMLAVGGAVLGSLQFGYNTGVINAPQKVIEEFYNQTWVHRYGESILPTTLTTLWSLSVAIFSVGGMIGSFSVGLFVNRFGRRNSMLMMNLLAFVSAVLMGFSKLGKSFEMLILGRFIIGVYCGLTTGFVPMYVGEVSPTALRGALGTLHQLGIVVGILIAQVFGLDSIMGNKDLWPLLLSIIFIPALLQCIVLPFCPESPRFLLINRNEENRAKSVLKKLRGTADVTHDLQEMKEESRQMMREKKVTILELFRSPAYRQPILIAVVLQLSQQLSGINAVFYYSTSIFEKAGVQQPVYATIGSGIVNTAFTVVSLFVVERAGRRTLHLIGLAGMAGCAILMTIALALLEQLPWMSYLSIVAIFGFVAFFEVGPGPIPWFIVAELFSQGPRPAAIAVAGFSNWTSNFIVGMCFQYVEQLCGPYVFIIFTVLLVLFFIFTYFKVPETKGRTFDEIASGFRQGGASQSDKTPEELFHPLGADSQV

| SMILES | inhibition [1] [%] | inhibition [2] [%] | inhibition [3] [%] |
| --- | --- | --- | --- |
| c1ccc(Cn2nnnc2-c2cccc(Nc3ccnc4cc(-c5nccs5)ccc34)c2)cc1 | 1.8 | 2.17 | 1.96 |
| Cc1cccc2nc(-c3ccc(-c4ccc(CNCc5ccccc5)cc4)s3)[nH]c12 | 8.05 | 4.44 | 3.06 |
| O=C(Nc1cccc(F)c1)N1CCC(CN2CCOC(c3ccccc3)(c3ccccc3)C2)CC1 | 3.49 | 4.01 | 5 |
| N#Cc1cccc(CN2CCCN(c3ccc(NC(=O)c4cccs4)cc3)CC2)c1 | 4.81 | 4.44 | 4.34 |
| O=C(NCc1cccc(F)c1)Nc1cccc(-c2ccc(-c3nc4cc(C(F)(F)F)ccc4[nH]3)cc2)c1 | 0.26 | 1.57 | 0.07 |
| O=C(Nc1cccc(-c2cccc(-c3nc4cc(F)ccc4[nH]3)c2)c1)c1csnn1 | 6.12 | 4.57 | 1.83 |
| O=C(Nc1cccc(-c2nn3ncccc3c2-c2ccnc(Nc3cccc(-c4cnco4)c3)n2)c1)c1c(F)cccc1F | 6.24 | 7.13 | 2.26 |
| O=C(Nc1ccccc1)N(Cc1ccccc1-c1cccc(CNC2CCCC2)c1)C1CCN(Cc2ccccc2)CC1 | 0.15 | 1.64 | 4.91 |
| FC(F)(F)c1ccc2[nH]c(-c3ccc(-c4ccc(CNCCc5ccncc5)cc4)cc3)nc2c1 | 1.37 | -3.26 | 0.57 |
| Cc1noc(C)c1-c1ccc2c(Nc3ccccc3C(C)(C)C)c(C(=O)NCc3ccccc3)cnc2c1 | 6.6 | 7.11 | 3.62 |
| CC1(CCCCN2CCC(Cc3ccccc3)CC2)C(=O)Nc2ccccc21 (centres undefined) | 6.25 | 5.65 | 4.71 |
| CCN1CCN(CCCNc2ccnc3cc(Cl)ccc23)CC1 | 0.93 | 2.24 | 2.15 |
| CCOc1ccc(-c2nonc2NC(=O)c2cccc(Cl)c2)cc1OCC | 2.52 | 3.66 | -0.71 |
| CCc1cc(N2CCN(c3ccccc3F)CC2)nc(SCc2ccc(C(=O)NC3CC3)o2)n1 | 2.82 | 1.67 | 2.15 |
| COc1ccc(C(C(=O)NC2CCN(C[C@H](O)c3ccnc4ccc(OC)cc34)CC2)N2CCN(Cc3ccccc3)CC2)cc1 (some centres undefined) | 0.34 | 0.74 | -0.21 |
| Cc1cccc2nc(-c3ccc(-c4ccc(CN5CCOCC5)cc4)cc3)[nH]c12 | 4.34 | 3.46 | 2.61 |
| CCCCCCCC(=O)N[C@@H](Cc1ccccc1)C(=O)N[C@H](C(=O)O)C(C)C | 2.54 | 1.23 | 2.59 |

| SMILES | inhibition [1] [%] | inhibition [2] [%] | inhibition [3] [%] |
| --- | --- | --- | --- |
| Oc1ccccc1CCNC1CCc2ccccc2C1 (centres undefined) | 4.4 | 5.27 | 6.05 |
| O=c1ccc(-c2nc3cc(Cl)c(Cl)cc3n2Cc2ccc(Cl)cc2Cl)c[nH]1 | -0.54 | -0.54 | -0.93 |
| OC1CCCN(Cc2ccc(-c3ccc(-c4nc5cc(F)ccc5[nH]4)s3)cc2)C1 (centres undefined) | 3.05 | 2.51 | 1.76 |
| COc1cc2c(cc1OC)CC(NCCCCCCNCCc1ccc(Cl)cc1)CC2 (centres undefined) | 0.92 | -1.16 | 0.76 |
| O=C(Nc1ccc2c(c1)CN(Cc1ccc(N3CCCC3)o1)CCC2)c1ccoc1 | 19.8 | 12.8 | 2.73 |
| CC(C)C(=O)NC(c1ccc(Cl)cc1)c1ccc2cccnc2c1O (centres undefined) | 3.14 | 5.18 | 2.63 |
| O=S(=O)(c1c(Cl)cc(Cl)cc1Cl)N1CCCCC(c2ccc(C(F)(F)F)cc2)=N1 | 5.69 | 8.89 | 6.28 |
| COc1cc(OC)nc(C(Sc2ccc(NC(=O)c3cccs3)cc2)c2ccccc2)n1 (centres undefined) | 6.79 | 4.81 | 0.29 |
| Cc1cccc(C(=O)Nc2ccnc(N3CCC(N(C)Cc4cccc(O)c4)CC3)c2)c1 | 2.07 | 1.88 | 3.02 |
| CCOC(=O)C(C(C)=O)C(c1ccccc1)C(C(C)=O)C(=O)OCC (centres undefined) | 3.08 | 4.69 | 0.94 |
| CN(C)c1ccc(-c2csc(C(=O)NCC3CCN(CC4CCCCC4)C3)c2)cc1 (centres undefined) | 2.79 | 0.77 | 1.05 |
| O=C(Nc1ccc(C(=O)Oc2ccc(-c3ccccc3)cc2)cc1)N[C@@H](Cc1ccc(O)cc1)C(=O)NC1CCN(Cc2ccc(O)cc2)C1 (some centres undefined) | 2.56 | 2.9 | 4.33 |
| Cc1cccc2[nH]c(-c3cc(-c4cn[nH]c4)cnc3N)nc12 | 2.56 | 2.36 | 2.33 |
| CO/C(=C\C=C\c1cc2cc(Cl)c(Cl)cc2[nH]1)C(=O)NC1CCN(CCNc2ccccc2)CC1 | -1.91 | -1.2 | 0.08 |
| c1ccc(CN2CCN(c3cc(-c4cncc(-c5ccccc5)c4)nc(-c4ccccc4)n3)CC2)cc1 | 1.99 | 2.26 | 1.99 |
| COc1cc(Cn2ccc3c4c(N)nc(N)nc4ccc32)cc(OC)c1OC | 86.3 | 83.5 | 73.1 |
